# Measured values published in PubChem BioAssay AID504397 (Broad Institute, 2011).
# Results with a measured potency or affinity are listed apart. The source made the active and inactive calls. How the calls were made is not given here.
# Assay: mammalian cell cytotoxicity, dose response, cytotoxicity control, plate reader, cherry-pick samples (AID 504397)
# Details: plate reader viability; series mostly up to 35 µM
row,Compound,outcome
1,CCOC(=O)c1cc(-c2ccccc2)sc1NC(=O)C(C)Sc1nnnn1C (stereo unspecified),inactive
2,CCOC(=O)[C@@H]1[C@H]2COc3ccc(Br)cc3[C@@H]2N2C(=O)N(c3cccc(Cl)c3)C(=O)[C@]12C,inactive
3,CCn1cc(/C=C(\NC(=O)c2ccccc2)C(=O)N2CCOCC2)c2ccccc21,inactive
4,COc1ccc(CN2CCN(C(c3ccc(F)cc3)c3ccc(F)cc3)CC2)c(OC)c1OC,inactive
5,COc1cccc(-c2c(C(=O)N/N=C/c3sccc3C)nnn2-c2nonc2N)c1,inactive
6,CN(C)S(=O)(=O)c1ccc(NC(=O)/C=C/c2ccccc2Cl)cc1,inactive
7,Cc1cccc(-c2nnc(SCc3ccc(C#N)cc3)n2Cc2ccco2)c1,inactive
8,Cc1ccc(/C=N/NC(=O)c2nnn(-c3nonc3N)c2C(C)C)o1,inactive
9,CCOc1cc(S(=O)(=O)N(Cc2ccccc2)Cc2ccccc2)c(OCC)cc1-n1cnnn1,inactive
10,O=C(Nc1sc2c(c1C(=O)c1ccc(Cl)cc1)CCCC2)c1cccnc1,inactive
11,CCn1cc(/C=C(\NC(=O)c2ccccc2F)C(=O)N2CCOCC2)c2ccccc21,inactive
12,CCCCCCCCCCOC(=O)Cn1c(COc2ccccc2C)[n+](C)c2ccccc21,inactive
13,CN(C)CCN(C(=O)c1ccc2ccccc2c1)c1nc2ccc(F)cc2s1,inactive
14,CCOc1ccc(-n2c(SCc3ccc([N+](=O)[O-])cc3)nnc2-c2ccc(OC)cc2)cc1,inactive
15,CCCOc1ccc(-c2c(C(=O)N/N=C/c3cccs3)nnn2-c2nonc2N)cc1,inactive
16,CC(=O)c1ccc(-c2ccc(C(=O)N3CCC(C(N)=O)CC3)o2)cc1,inactive

row,Compound,outcome
1,Cc1csc2nc(=O)c3ccccc3n12,inactive
2,Cc1cccc(Nc2ccccc2C(=O)OCC(=O)N(C)C2CCS(=O)(=O)C2)c1C (stereo unspecified),inactive
3,O=[N+]([O-])c1ccc(-c2cnc(SC(c3ccccc3)c3ccccc3)[nH]2)cc1,inactive
4,CS(=O)(=O)c1ccc(C(=O)OCC(=O)N(CCc2ccccc2)Cc2ccccc2)cc1,inactive
5,CC(C)c1c(C(=O)N/N=C/c2c[nH]c3ccccc23)nnn1-c1nonc1N,inactive
6,Cc1ccc(N=Cc2c(O)n(C)c(=O)n(C)c2=O)nc1,inactive
7,O=C(Nc1ccc(Cl)c([N+](=O)[O-])c1)C(Sc1ccccc1)c1ccccc1 (stereo unspecified),inactive
8,CC1CCN(Cc2c(C(=O)N/N=C/c3cccc(C(F)(F)F)c3)nnn2-c2nonc2N)CC1,inactive
9,COc1ccc(C2Nc3ccccc3C(=O)N2Cc2ccccc2)cc1COc1ccccn1 (stereo unspecified),inactive
10,CN(C(=O)COC(=O)c1cc([N+](=O)[O-])ccc1Sc1ccccc1)C1CCS(=O)(=O)C1 (stereo unspecified),inactive
11,Cc1ccc2nc(N(CCN(C)C)C(=O)c3ccc4ccccc4c3)sc2c1,inactive
12,O=C(c1cc(-c2ccccc2)nc2ccccc12)N1CCN(c2ccccn2)CC1,inactive
13,Nc1nonc1-n1nnc(C(=O)N/N=C/c2cccc(Cl)c2)c1CSc1ccc(Cl)cc1,inactive
14,CCn1cc(/C=C(\NC(=O)c2ccccc2F)C(=O)N2CCCC2)c2ccccc21,inactive
15,N/C(Cc1ccc([N+](=O)[O-])cc1)=N\OC(=O)c1ccc2ccccc2c1,inactive
